Compound activity: PubChem BioAssay, several laboratories
CYP2C9 act: increases human cytochrome P450 2C9 activity | recombinant CYP2C9, luciferin-H conversion, luminescence; stronger effect = higher value; factor 1 = untreated enzyme, 0 = blocked | AID 1024 | 1.4% of 96,000 active | P11712 | activation factor at 5 µM;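 active means activation factor of 2 or more for CYP2C9 at a 5 µM dose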;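 further: 0 = sulfaphenazole-blocked wells and 1 = vehicle-only wells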
CYP2C9 inhib: human CYP2C9 inhibition; P11712; CYP2C9 Supersomes, luciferin-H conversion, luminescence; inhibition, % at 5 µM; 20% of 96,000 active;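 active means blocking of liver enzyme CYP2C9 beyond about 50% at 5 µM, limit read from the data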
CYP2C19 inh: blocks human cytochrome P450 2C19; inhibition, % at 5 µM; CYP2C19 Supersomes, luciferin-H EGE luminescence, 30 min; 21% of 96,000 active;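 active means CYP2C19 inhibition above a set limit at 5 µM in the primary screen, cut at about 50% in these data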;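 further: plate controls were negative control wells for no effect and 2.5 mM tranylcypromine positive control for full effect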
Target sequence (P33261 whole entry, looked up): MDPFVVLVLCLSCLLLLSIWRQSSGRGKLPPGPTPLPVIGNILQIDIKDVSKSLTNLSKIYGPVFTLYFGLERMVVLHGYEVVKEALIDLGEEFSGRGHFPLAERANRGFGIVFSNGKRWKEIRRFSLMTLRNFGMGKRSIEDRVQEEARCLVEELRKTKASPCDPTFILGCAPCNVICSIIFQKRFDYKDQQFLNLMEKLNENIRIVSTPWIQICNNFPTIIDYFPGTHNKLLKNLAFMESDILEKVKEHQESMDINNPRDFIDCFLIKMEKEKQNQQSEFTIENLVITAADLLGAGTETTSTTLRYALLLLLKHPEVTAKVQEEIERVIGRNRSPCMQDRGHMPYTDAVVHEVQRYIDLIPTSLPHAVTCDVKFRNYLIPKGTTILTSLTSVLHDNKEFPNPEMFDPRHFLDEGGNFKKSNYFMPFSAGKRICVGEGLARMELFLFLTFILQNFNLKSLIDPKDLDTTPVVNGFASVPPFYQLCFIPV
Cav3 T inh: human Cav3.2 channel inhibition, primary screen | B-score at 10 µM | 4% of 100,000 active | O95180 | Cav3.2-expressing cells, Fluo-4 calcium fluorescence FDSS; stronger effect = lower value | AID 449739;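 active means single-dose well whose peak fluorescence ratio is a statistical outlier from its plate by either plate-standardised score or position-corrected B-score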
CYP2C19 activ: cytochrome P450 2C19 (human) activation. 96,000 tested, under 10 active. recombinant CYP2C19, luciferin-H EGE luminescence; stronger effect = higher value; 0 = fully inhibited enzyme, 1 = untreated enzyme. activation factor at 5 µM;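 active means activation factor of at least 2 at 5 µM in the primary screen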;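 further: 0 = wells with 2.5 mM tranylcypromine and 1 = vehicle-only wells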
The depositor's hits bear a star; . = no result given. This is a sample that favours compounds with a hit; in the whole collection about 27% have one here.

SMILES	CYP2C9 act	CYP2C9 inhib	CYP2C19 inh	Cav3 T inh	CYP2C19 activ
c1ccc2c(c1)ncn2Cc1nnc2sc(-c3ccc4c(c3)OCO4)nn12	0.2	81*	8	-0.74	0.9
CCOC(=O)c1ccc(NC(=O)CSc2nc3cccnc3n2C)cc1	.	.	.	0.2	.
CCc1nnc(NC(=O)CSc2ncc(-c3ccccc3)[nH]2)s1	0.3	66*	25	-0.38	0.7
O=C(c1csc2ccccc12)N1CCCCCC1	1.5	-47	25	0.67	0.8
Cc1cc(=O)oc2cc(OCC3CC(c4ccccc4)=NO3)ccc12 (stereo not drawn)	0.5	51*	43	-0.61	0.6
O=C(c1ccco1)N1CCN(C(=O)C2CCCc3c2[nH]c2ccc(Cl)cc32)CC1 (stereo not drawn)	0.6	39	45	-1.8	0.6
CCOC(=O)c1cccc(Nc2ncnc3ccc(C)cc23)c1	0.5	50	56*	1.3	0.4
COc1ccc(NC(=O)CSc2c(C)n[nH]c2C)cc1	0.9	8	1	0.25	1
C=CCNC(=O)c1ccc2c(c1)S(=O)(=O)c1ccccc1C2=O	.	.	.	0.11	.
N/C(COc1ccc(F)cc1)=N\NC(=O)c1cccnc1Oc1ccccc1	1	1	3	1.5	1
COCCNC(=O)c1ccccc1NS(=O)(=O)c1ccc(Br)s1	0.1	91*	72*	-2.3	0.3
CC1(c2nnc(-c3ccccc3)o2)CC(c2ccncc2)=NO1 (stereo not drawn)	.	.	.	0.56	.
CCn1cc(C2=NOC(C(=O)Nc3ccc4c(c3)OCO4)C2)c(C)n1 (stereo not drawn)	0.6	45	-4	0.53	1
O=C(Nc1cccc(C(F)(F)F)c1)C12CC3CC(CC(C3)C1)C2	.	.	.	-0.63	.
CCNc1nc(NC(C)(C)C)nc(N(C#N)CC)n1	0.6	38	21	0.98	0.8
O=C(CN(c1ccccc1F)S(=O)(=O)c1ccccc1)N1CCCCCC1	1.2	-19	2	1	1
CC(=O)Nc1cccc(OCC(=O)Nc2ccccc2)c1	1.3	-26	34	.	0.7
CCOC(=O)C1=C(C)NC(C)=C(C(=O)OCC)C1C(=O)OCC(=O)N1CCC(C)CC1	0.7	35	12	0.39	0.9
COc1ccc(OC)c(C(=O)N2CCC(C(=O)c3ccc(F)cc3)CC2)c1	.	.	.	1	.
CCOc1ccc(-c2nc(-c3ccncc3)no2)cc1OCC	0.4	63*	45	-0.63	0.5
CC(=O)NCCc1cc2ccc(C)cc2[nH]c1=O	1	2	-2	.	1
COc1ccc(NC(=O)C(=O)N2N=C(C(C)C)CC2(O)C(F)(F)F)cc1 (stereo not drawn)	1.1	-6	-4	0.066	1
COc1cc(NC(=O)c2cc3sccc3n2C)cc(OC)c1	0.2	80*	86*	-1.9	0.1
Cn1cccc1C(=O)NC(=O)COC(=O)CC12CC3CC(CC(Br)(C3)C1)C2	0.8	22	-10	-0.33	1.1
Cc1cc(C)nc(NC(=O)c2c(-c3ccccc3Cl)noc2C)n1	0.7	30	14	-1.1	0.9
SMILES	CYP2C9 act	CYP2C9 inhib	CYP2C19 inh	Cav3 T inh	CYP2C19 activ
Cc1nn2c(N3CCN(C(=O)c4ccco4)CC3)cc(C(C)(C)C)nc2c1-c1ccccc1	0.4	58*	9	-6.7*	0.9
O=C1C2C(c3ccccc3)C=CC(c3ccccc3)C2C(=O)N1C1CCCCC1 (stereo not drawn)	0.2	80*	-18	.	1.2
COc1cc(CC(=O)NCc2ccc3c(c2)OCO3)cc(OC)c1OC	1.1	-11	74*	-0.41	0.3
COc1ccc(S(=O)(=O)O/N=C2\CCSc3ccc(C)cc32)cc1	0.8	15	56*	-2.1	0.4
Cc1nc2ccc(C(C(F)(F)F)(C(F)(F)F)C(F)(F)F)cc2[nH]1	0.4	63*	42	0.088	0.6
CCOC(=O)N1CCN(c2nc3ccccc3nc2C(C#N)C(=O)NCCc2ccccc2)CC1 (stereo not drawn)	0.3	73*	65*	-1.6	0.3
CC(=O)Nc1cccc(C(=O)OCc2ccc(C(=O)Oc3ccc(Cl)cc3)cc2)c1	0.9	6	7	0.34	0.9
Cn1c(=O)c2c(nc(SCC(=O)N3CCc4ccccc43)n2Cc2ccccc2)n(C)c1=O	1	2	4	.	1
CC1(C)C(=O)Nc2ccccc2N1C(=O)COc1ncnc2c(Cl)cc(Cl)cc12	0.5	49	77*	-3.5	0.2
COc1ccccc1N(C)S(=O)(=O)c1ccc(C(=O)N(CC(N)=O)C(C)C)cc1	1	0	-11	-0.11	1.1
CC1Cc2ccccc2N1C(=O)Cn1c(=O)oc2cc(S(=O)(=O)NC3CCCC3)ccc21 (stereo not drawn)	0.3	69*	31	-8.9*	0.7
O=C(COc1cccc(C(F)(F)F)c1)NCCCN1CCCC1=O	0.7	26	16	0.095	0.8
O=C1OC2CCC1(c1ccccc1)C2 (stereo not drawn)	.	.	.	0.73	.
CCOC(=O)N1CCC(N2Cc3cccc(C(=O)NC(C)c4ccc5c(c4)OCCO5)c3C2=O)CC1 (stereo not drawn)	0	98*	82*	-0.16	0.2
CC(=O)NC1(c2ccccc2)CCN(Cc2nnnn2C(C)(C)C)CC1	0.7	32	67*	0.28	0.3
Cc1cc2c(cc(C(=O)OC(C(=O)NCc3ccco3)C(C)C)n2C)o1 (stereo not drawn)	0.5	47	66*	-0.085	0.3
CC(C)NS(=O)(=O)c1cccc2nsnc12	1.1	-10	-1	-0.077	1
CCOC(=O)C1(c2nc(N)cs2)COC(=O)C1 (stereo not drawn)	.	.	.	0.0095	.
O=C(NCc1cccnc1)C1CCCN(S(=O)(=O)c2ccccc2)C1 (stereo not drawn)	0.2	83*	87*	0.31	0.1
COc1ccc(-c2noc(CCC(=O)Nc3cc(OC)ccc3OC)n2)cc1	0.2	82*	98*	.	0
Cc1cc(C)nc(-n2nc(C)c3c(=O)[nH]c(C(F)(F)F)nc32)n1	1	4	9	0.26	0.9
CSc1nccc(-c2nn(-c3ccc(C)cc3)ccc2=O)n1	0.6	37	32	-1.5	0.7
Cc1cc(C(=O)CSc2nc3ccccc3n2C)c(C)n1C	3.4*	-239	33	0.68	0.7
COc1ccc(C(=O)Nn2c(SCC(=O)NCc3ccco3)nc3ccccc3c2=O)cc1	0.2	80*	13	-0.051	0.9
CCCCCCCCCCNC(=O)CCn1[nH]c(=O)c2ccccc2c1=O	.	.	.	-3.4	.
SMILES	CYP2C9 act	CYP2C9 inhib	CYP2C19 inh	Cav3 T inh	CYP2C19 activ
CN=C1SC(CC(=O)NCCc2ccc(OC)c(OC)c2)C(=O)N1C (stereo not drawn)	1.3	-27	-19	0.17	1.2
CCCCNC(=O)C1CCCN1C(=O)Nc1cccc(OC)c1 (stereo not drawn)	1.1	-8	-7	0.76	1.1
CCN(C(=O)c1cc2cc(OC)ccc2oc1=O)c1cccc(C)c1	0.5	51*	56*	-0.62	0.4
Cn1nc(-c2ccc(Cl)cc2)c2cc(C(=O)NCCN3CCOCC3)sc21	0.3	70*	49	0.054	0.5
COCCN(Cc1cc2cc(C)ccc2nc1Cl)C(=O)Nc1ccccc1C	0.9	12	-2	-0.64	1
CCCn1c(SCC(=O)c2cc(OC)ccc2OC)nnc1-c1ccco1	0.5	46	97*	-0.89	0
Cc1nc(CS(=O)(=O)c2ccc(Cl)cc2)cc(N2CCOCC2)n1	0.5	53*	80*	0.84	0.2
